Assay results taken from PubChem BioAssay (Tox21).
Where “and” joins values, the source holds several entries; their conditions need not be identical. Equal values may be shown once. Inconclusive results are not listed. A structure can be active in one record and inactive in another. Calls of active or inactive are those of the source. Unless noted, calls follow the shape of the dose curve; as a rule, active = well fitted curve in the direction sought with a large enough effect in the repeat runs; inconclusive = weak or mixed curves; inactive = no such curve, though single readings can be large; an effect the other way counts as inactive or inconclusive.

Key:
[1] = qHTS assay to identify small molecule agonists of the vitamin D receptor (VDR) signaling pathway - cell viability counter screen (AID 743224); also: nearly all actives have a fitted effect of over 50% in size; also: potency is read from the fitted curve at half-maximal effect
How it was run: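 Compounds were pin-transferred onto VDR-bla cells plated 4 h earlier; following 16 h incubation at 37C, cell viability was quantified by CellTiter-Glo luminescence after 30 min at room temperature.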

[2] = qHTS assay to identify small molecule agonists of the NFkB signaling pathway - cell viability counter screen (AID 1159515; calls by dose curve; also: nearly all actives have a fitted effect of over 55% in size; also: potency is read from the fitted curve at half-maximal effect)
How it was run: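 Parallel cytotoxicity counter screen in ME-180 cells carrying an NFkB-response-element beta-lactamase reporter, 2,000 cells/well. Compound exposure lasted 5 hr at 37 C, 5% CO2. Cell viability was quantified by CellTiter-Glo luminescence.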

[3] = qHTS assay to identify small molecule agonists of the endoplasmic reticulum stress response signaling pathway - cell viability counter screen (AID 1159517; calls by dose curve; also: nearly all actives have a fitted effect of over 50% in size; also: potency is read from the fitted curve at half-maximal effect;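 as to activity change, negative = cytotoxicity: HeLa cells carrying an ER stress response element beta-lactamase reporter; series mostly up to about 61 µM; % is scaled to controls: 0 for no effect and ±100 for the full control effect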)
How it was run: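 ESRE-bla HeLa cells (1,500/well) were plated overnight at 37 C and exposed to compounds for 5 hr. After the 2 hr beta-lactamase substrate read, CellTiter-Glo went into the same wells, and luminescence was read after 30 min at room temperature.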

[4] = biological target: Nuclear receptor ROR-gamma (Homo sapiens) (UniProt P51449); test: qHTS assay to identify small molecule antagonists of the retinoid-related orphan receptor gamma (ROR-gamma) signaling pathway (AID 1159521; also: nearly all actives have a fitted effect of over 50% in size; also: potency is read from the fitted curve at half-maximal effect)
How it was run: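 RORγ antagonism is scored from reduced reporter luminescence in Tet-on CHO cells. Induction used 1 uM final doxycycline hyclate for 16 h at 37 C, following a 2 h compound exposure.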

[5] = qHTS assay to identify small molecule agonists of the AP-1 signaling pathway - cell viability counter screen (AID 1159525; calls by dose curve; also: nearly all actives have a fitted effect of over 55% in size; also: potency is read from the fitted curve at half-maximal effect)
How it was run: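 Intracellular ATP by Cell Titer Glo luminescence (30 min, RT) in the same ME-180 AP-1-bla wells after the 5 h compound exposure at 37 °C. Normalised to tetra n-octyl ammonium bromide and DMSO controls.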

[6] = qHTS assay to identify small molecule antagonists of the retinoid acid receptor (RAR) signaling pathway - cell viability counter screen (AID 1159551); also: nearly all actives have a fitted effect of over 35% in size; also: potency is read from the fitted curve at half-maximal effect; as to activity change, negative = cytotoxicity: % is scaled to controls: 0 for no effect and ±100 for the full control effect
How it was run: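 ATP-based viability, C3RL4 cells, 6 h at 37 C with 1 uM final retinol co-added after compound; luminescence read 30 min post CellTiter-Glo, RT.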

[7] = qHTS assay to identify small molecule antagonists of the retinoic acid receptor (RAR) signaling pathway (AID 1159552; also: nearly all actives have a fitted effect of over 50% in size; also: potency is read from the fitted curve at half-maximal effect; as to activity, negative = inhibition: % is scaled to controls: 0 for no effect and ±100 for the full control effect)
How it was run: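 Quantitative HTS in C3RL4 RARE-luciferase reporter cells. Compounds were added with 1 uM (final) retinol; luminescence was read after 6 hr.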

[8] = qHTS assay to identify small molecule agonists of the RXR signaling pathway - cell viability counter screen (AID 1159529); also: nearly all actives have a fitted effect of over 50% in size; also: potency is read from the fitted curve at half-maximal effect
How it was run: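 Cell viability is measured by CellTiter-Glo luminescence, 30 min at room temperature, in wells already read for beta-lactamase. Engineered HEK 293T cells (RXR-alpha-UAS-bla) are dosed 16 hr at 37 C. Tetraoctyl ammonium bromide serves as positive control.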

[9] = qHTS assay to identify small molecule agonists of the retinoic acid receptor (RAR) signaling pathway (AID 1159553); also: potency is read from the fitted curve at half-maximal effect
How it was run: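 Quantitative high-throughput format: the Tox21 10K library was tested on C3RL4 RARE-luciferase cells for 6 hr at 37 C and 5% CO2, with luminescence measured after a 30 min room-temperature reagent step.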

[10] = qHTS assay to identify small molecule antagonists of the vitamin D receptor (VDR) signaling pathway - cell viability counter screen (AID 743225); also: nearly all actives have a fitted effect of over 50% in size; also: potency is read from the fitted curve at half-maximal effect
How it was run: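 Cells (VDR-UAS-bla HEK 293T) are plated, rested 4 h at 37C, dosed with compound and 3 nM final 1-alpha,25-dihydroxy vitamin D3, and incubated 16 h. Viability is taken from CellTiter-Glo luminescence in the reporter wells.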

[11] = biological target: Retinoic acid receptor RXR-alpha (Homo sapiens) (UniProt P19793); test: qHTS assay to identify small molecule agonists of the RXR signaling pathway (AID 1159527; calls by dose curve; also: % is scaled to controls: 0 for no effect and ±100 for the full control effect; nearly all actives have a fitted effect of over 35% in size)
How it was run: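 qHTS of the Tox21 10K library in GeneBLAzer RXR-alpha HEK 293T cells carrying a beta-lactamase reporter […]; 16 hr treatment, 9-cis retinoic acid as agonist control, FRET read-out.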

[12] = qHTS assay to identify small molecule agonists of the AP-1 signaling pathway (AID 1159526; calls by dose curve; also: % is scaled to controls: 0 for no effect and ±100 for the full control effect)
[13] = qHTS assay to identify small molecule antagonists of the estrogen related receptor signaling pathway with the pleiotropic PPARgamma coactivator (PGC) cell viability counter screen (AID 1224822;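 also: potency is read from the fitted curve at half-maximal effect; viability read after 17.5 h compound exposure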)
How it was run: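 Cytotoxicity in the PGC/ERR cell line is assessed with CellTiter-Fluor, read as fluorescence intensity 30 min after reagent addition, following 17.5 h compound treatment at 37 C.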

[14] = qHTS assay to identify small molecule antagonists of the retinoid-related orphan receptor gamma (ROR-gamma) signaling pathway - cell viability counter screen (AID 1159520)
How it was run: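 Cytotoxicity was read from cellular ATP (CellTiter-Glo luminescence) after 16 hr at 37 C with 1 uM doxycycline induction. The inducer was added 2 hr after compound transfer to Tet-on ROR gamma CHO cells.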

Chain of Retinoic acid receptor RXR-alpha (Homo sapiens) (P19793 whole entry, looked up): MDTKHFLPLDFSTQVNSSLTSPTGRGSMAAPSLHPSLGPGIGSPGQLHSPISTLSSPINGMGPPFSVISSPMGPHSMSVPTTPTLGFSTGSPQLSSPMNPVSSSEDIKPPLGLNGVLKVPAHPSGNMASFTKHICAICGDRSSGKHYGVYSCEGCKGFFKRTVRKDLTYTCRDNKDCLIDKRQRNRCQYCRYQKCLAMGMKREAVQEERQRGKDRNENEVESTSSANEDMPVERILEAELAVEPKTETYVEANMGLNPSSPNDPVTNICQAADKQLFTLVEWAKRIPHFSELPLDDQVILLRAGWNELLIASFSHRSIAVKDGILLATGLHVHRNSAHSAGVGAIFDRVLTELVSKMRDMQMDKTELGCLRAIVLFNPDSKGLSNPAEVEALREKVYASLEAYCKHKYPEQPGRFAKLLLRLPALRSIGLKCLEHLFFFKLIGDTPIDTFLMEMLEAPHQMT

C=C(C)C(=O)OCC(O)COc1ccc(C(C)(C)c2ccc(OCC(O)COC(=O)C(=C)C)cc2)cc1 (centres undefined)
inactive: Potency [2] | Potency [3] | Potency [5] | Potency [6] | Potency [7]
active: Potency [1] 12.3 µM | Potency [4] 24.3 µM

O=C(Nc1cccc([N+](=O)[O-])c1)c1cc2ccccc2cc1O
active: Potency [1] 1.23 µM | Potency [4] 4.33 µM | Potency [9] 0.969 µM
inactive: Potency [2] | Potency [3] | Potency [5] | Potency [8] | Potency [6] | Potency [7]

C=CC(=O)OCC(CO)(COCC(COC(=O)C=C)(COC(=O)C=C)COC(=O)C=C)COC(=O)C=C
active: Potency [1] 3.84 µM | Potency [10] 5.43 µM | Potency [2] 48.4 µM | Potency [3] 3.42 µM | Potency [4] 2.7 µM | Potency [5] 24.2 µM | Potency [8] 8.6 µM | Potency [6] 53.8 µM | Potency [9] 0.957 µM

Nc1nc2ccccc2n1Cc1ccc(F)cc1
active: Potency [4] 10.6 µM
inactive: Potency [1] | Potency [2] | Potency [3] | Potency [5] | Potency [8] | Potency [6] | Potency [7]

C=CC(=O)OCC(CO)(COC(=O)C=C)COC(=O)C=C
inactive: Potency [2]
active: Potency [1] 12.3 µM and 13.8 µM | Potency [3] 21.9 µM | Potency [4] 2.44 µM and 6.86 µM | Potency [5] 49.1 µM and 49 µM | Potency [8] 13.9 µM and 12.3 µM | Potency [6] 61.3 µM

NNc1nc(-c2ccccc2)cs1
inactive: Potency [2] | Potency [3] | Potency [4] | Potency [5] | Potency [11] | Potency [6]

CCCCCOc1ccccc1/C(=C\SC)n1ccnc1
active: Potency [4] 13.3 µM | Potency [9] 33.5 µM
inactive: Potency [1] | Potency [2] | Potency [3] | Potency [5] | Potency [6] | Potency [7]

CCN(CC)CCNC(=O)c1c(C)[nH]c(/C=C2\C(=O)Nc3ccc(F)cc32)c1C
inactive: Potency [2] | Potency [5] | Potency [12]
active: Potency [1] 29.8 µM | Potency [3] 7.56 µM | Potency [8] 7.56 µM | Potency [6] 33.5 µM | Potency [7] 26.6 µM | Potency [13] 8.74 µM

CCCCCCCCCOC(=O)c1ccc(O)cc1
active: Potency [1] 17.1 µM | Potency [10] 24.2 µM | Potency [2] 54.2 µM | Potency [3] 54.2 µM | Potency [5] 38.3 µM | Potency [8] 24.2 µM
inactive: Potency [7] | Potency [9]

CC(NN)c1ccccc1 (centres undefined)
inactive: Potency [1] | Potency [10] | Potency [2] | activity, negative = cytotoxicity [14] 0.565% [at 19 µM] | activity change, negative = inhibition [4] -0.108% [at 19 µM] | viability change, negative = cytotoxic [5] 4.35% [at 15.8 µM] | activation [12] -4.49% [at 15.8 µM] | activation [11] -0.0243% [at 15.8 µM] | activity change, negative = cytotoxicity [8] -0.339% [at 15.8 µM] | activity change, negative = cytotoxicity [6] 1.08% [at 19 µM] | activity, negative = inhibition [7] 37.3% [at 19 µM]

CC[C@H]1O[C@]2(CC[C@@H]1C)C[C@@H]1C[C@@H](C/C=C(\C)C[C@@H](C)/C=C/C=C3\CO[C@@H]4[C@H](O)C(C)=C[C@@H](C(=O)O1)[C@]34O)O2
active: Potency [1] 17.2 µM | Potency [10] 21.7 µM | Potency [2] 24.3 µM | Potency [3] 24.3 µM | Potency [5] 21.7 µM | Potency [8] 19.3 µM | Potency [6] 68 µM

c1cc(C(c2ccc(OCC3CO3)cc2)c2ccc(OCC3CO3)cc2)ccc1OCC1CO1 (centres undefined)
inactive: Potency [2] | Potency [3] | Potency [5] | Potency [6]

Cc1cc2c(cc1C(F)(F)F)N(C(=O)Nc1ccc(Oc3cccnc3C)nc1)CC2
inactive: Potency [10] | Potency [2] | Potency [3] | Potency [8] | Potency [6] | Potency [9]
active: Potency [1] 31.4 µM

CCC(Cl)C(Cl)C(Cl)CC(Cl)C(Cl)C(C)Cl (centres undefined)
inactive: Potency [2] | Potency [3] | Potency [5] | Potency [12] | Potency [6] | Potency [7]
active: Potency [1] 38.9 µM

CCCCCCCCOC(=O)c1ccc(O)cc1
inactive: Potency [2] | Potency [11] | Potency [6] | Potency [9]
active: Potency [1] 21.8 µM and 49 µM | Potency [10] 49 µM | Potency [3] 54.9 µM | Potency [5] 54.8 µM
43.5 µM (active) and inactive: Potency [8]

CN(C/C=C/C#CC(C)(C)C)Cc1cccc2ccccc12
inactive: Potency [3] | Potency [4] | Potency [5] | Potency [6] | Potency [9]
active: Potency [2] 21.3 µM | Potency [8] 7.56 µM

O=c1c(-c2ccccc2)c1-c1ccccc1
inactive: Potency [2] | Potency [3]
active: Potency [4] 18.8 µM | Potency [8] 6.01 µM | Potency [7] 4.22 µM

Nc1ccc(N)c2ccccc12
active: Potency [1] 19.5 µM | Potency [2] 11 µM | Potency [3] 0.775 µM | Potency [5] 54.9 µM | Potency [8] 21.8 µM | Potency [6] 68.5 µM

C[C@@H]1C[C@H]2[C@@H]3CCC4=CC(=O)C=C[C@]4(C)[C@@]3(Cl)[C@@H](O)C[C@]2(C)[C@@]1(OC(=O)c1ccco1)C(=O)CCl
active: Potency [4] 11.9 µM
inactive: Potency [2] | Potency [3] | Potency [5] | Potency [12] | Potency [6]

NC(=O)N1C(=O)C(C(=O)c2cc(Cl)cs2)c2cc(F)c(Cl)cc21 (centres undefined)
active: Potency [1] 21.9 µM | Potency [10] 13.8 µM | Potency [4] 19.3 µM | Potency [8] 49 µM
inactive: Potency [2] | Potency [3] | Potency [5] | Potency [6] | Potency [7]

CO[Si](CCCNc1ccccc1)(OC)OC
inactive: Potency [1] | Potency [2] | Potency [3] | Potency [4] | Potency [5] | Potency [11] | Potency [8] | Potency [6] | Potency [7]

CCCCN(CCCC)c1ccc(C(=O)c2ccccc2C(=O)O)c(O)c1
inactive: Potency [2] | Potency [4] | Potency [5] | Potency [12] | Potency [6]
active: Potency [3] 35 µM
